In the library only some 1.4% were active in any assay of this set; here they are far more common.
QS inhibitor: inhibitors of bacterial quorum sensing in S. aureus; S. aureus RN6390 RNAIII-GFP reporter, AIP-induced, flow cytometry 3 h; 24,000 tested, 0.3% active; inhibition, % at 2 µM;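 active = share of bacteria positive for the green fluorescent reporter and its mean brightness both inhibited by 50% or more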
FPRL1 binder: binds the human formylpeptide receptor-like-1 FPRL1. P25090. FPRL1-expressing cells, fluorescent ligand binding inhibition, flow cytometry. inhibition, % (test concentration not listed). 24,000 tested, 0.3% active
LNCaP diff act: promotes differentiation of LNCaP prostate cells. flow cytometry side scatter, 4 d. side scatter shift, % at 10 µM. 24,000 tested, 0.56% active. AID 795;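 active = side scatter shift above 30%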;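 also: androgen-responsive LNCaP prostate cancer cells in charcoal-stripped serum medium; higher shift means more granular cells and more differentiation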
FPR binder: binds the human formylpeptide receptor FPR. FPR-expressing cells, fluorescent ligand binding, flow cytometry. inhibition, % (concentration not given with the values). 24,000 tested, 0.74% active
Target sequence (P21462 whole entry, looked up): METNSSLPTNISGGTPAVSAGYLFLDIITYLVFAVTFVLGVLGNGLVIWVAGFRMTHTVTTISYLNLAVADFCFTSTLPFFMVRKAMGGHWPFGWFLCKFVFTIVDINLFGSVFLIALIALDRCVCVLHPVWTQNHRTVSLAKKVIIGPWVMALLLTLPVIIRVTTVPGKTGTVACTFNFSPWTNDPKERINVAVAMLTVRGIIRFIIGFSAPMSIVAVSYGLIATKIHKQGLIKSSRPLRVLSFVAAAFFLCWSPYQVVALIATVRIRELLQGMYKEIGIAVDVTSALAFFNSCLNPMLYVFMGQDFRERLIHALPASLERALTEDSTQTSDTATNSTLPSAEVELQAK
Numbers stand for hits; . = inactive; / = no result given. Rule as the data show it, unless noted: active = inhibition above about 30%; inconclusive = no clear call, values can overlap the other calls; inactive = below that.

SMILES	QS inhibitor	FPRL1 binder	LNCaP diff act	FPR binder
COc1ccc(-c2cn3cccnc3n2)cc1NC(=O)C1CCCC1	.	73.5	.	.
O=C(Cn1cnc2c(nnn2Cc2ccc(Cl)cc2)c1=O)NCc1ccco1	.	.	.	.
Cc1cc(NC(=O)c2noc3c2CCc2ccccc2-3)n(-c2ccccc2)n1	.	.	35.0	.
Cc1nnc(NCc2n[nH]c(=O)c3ccccc23)c2ccccc12	.	.	33	.
CCN(CC)CCCNC(=O)c1cc(-c2ccc(O)cc2)on1	.	.	.	.
Cc1ccc(C)c(N2CCN(C(=O)c3cc(S(=O)(=O)N4CCOCC4)ccc3F)CC2)c1	.	.	.	.
COc1cccc(C(=O)Cn2c(=O)n(CC3CCCO3)c(=O)c3ccccc32)c1 (stereo not drawn)	.	.	.	.
COc1ccc(C)cc1NC(=O)C1CCCCC1C(=O)O (stereo not drawn)	/	.	/	32.5
COc1ccc(N(CC(=O)Nc2ccc(C)cn2)S(=O)(=O)c2c(C)noc2C)cc1	.	.	.	.
COC(=O)c1ccccc1S(=O)(=O)N(Cc1cc2cc3c(cc2[nH]c1=O)OCO3)C1CCCCC1	.	.	41	.
CCOC(=O)c1c(COc2ccccc2)oc2ccc(O)cc12	.	/	/	/
CCOc1ccc(C2C(C(=O)c3ccco3)=C(O)C(=O)N2CCCn2ccnc2)cc1 (stereo not drawn)	/	.	/	70
COc1cccc2cc(C(=O)C3=C(O)C(=O)N(Cc4ccco4)C3c3cccnc3)oc12 (stereo not drawn)	/	.	/	34
O=C(Nc1ccc2c(c1)OCCO2)C1CCN(C(=O)c2ccc(F)cc2)CC1	.	.	.	.
Cc1c(C)c2cc(Cl)c(O)c(CN3CCCCC3)c2oc1=O	.	50	.	38
Cc1cc(C)n(CCc2nc3c4ccccc4nc(SCc4ccc(C#N)cc4)n3n2)n1	.	.	.	.
CCN(CC)CCN1C(=O)C(O)=C(C(=O)c2cccs2)C1c1ccccn1 (stereo not drawn)	.	.	.	.
O=C1c2ccccc2-c2nc3ncnn3c(-c3ccccc3)c21	.	.	40	.
COc1cccc(C2C(C(=O)c3cc4ccccc4o3)=C(O)C(=O)N2c2cc(C)on2)c1OC (stereo not drawn)	/	.	/	53.9
CCOC(=O)CCn1nc(-c2ccc(Cl)cc2)cc1N	.	51.3	.	54.0
COc1cc(C2C(C(=O)c3cccs3)=C(O)C(=O)N2Cc2ccco2)cc(OC)c1OC (stereo not drawn)	/	.	/	83
CN1CCN(CCCNC(=O)c2cc3c(-c4ccc(Cl)cc4)nn(C)c3s2)CC1	.	.	57.0	.
Cc1nc2c(ccc3nc(NC(=O)c4ccc5c(c4)OCCO5)sc32)s1	57.1	.	.	.
COc1ccc(NC(=O)C2CCCN(S(=O)(=O)c3cccc4cccnc34)C2)c(OC)c1 (stereo not drawn)	.	.	.	.
COc1ccc(-c2cn3cccnc3n2)cc1NC(=O)C1CC1	.	75.5	.	.
SMILES	QS inhibitor	FPRL1 binder	LNCaP diff act	FPR binder
COc1ccccc1S(=O)(=O)Cc1ccc(C(=O)NC(C)c2ccc3c(c2)OCCO3)o1 (stereo not drawn)	.	.	.	.
O=C(CCN1C(=O)COc2ccccc21)NCc1cccs1	.	.	.	.
Cc1cccc(-c2nsc(SCC(=O)Nc3nccs3)n2)c1	.	.	34.0	.
CC1(C(=O)NC2CCCC2)CCC(=O)N1Cc1ccccc1 (stereo not drawn)	.	.	.	.
O=C1N[C@@H](Cc2cnc[nH]2)C(=O)N2CCC[C@@H]12	.	.	.	.
CCc1ccc2[nH]c(=O)c(CN(CCCN3CCOCC3)C(=O)Nc3ccc(Cl)cc3)cc2c1	93.5	/	/	/
O=C(NC1CC1)c1cccc(Nc2ccc(-c3ccc4c(c3)OCCO4)nn2)c1	.	.	.	.
COc1ccc(-n2nnc3c(SCC(=O)N4CCCc5ccccc54)ncnc32)cc1	.	.	.	.
N#Cc1c(NC(=O)COC(=O)C2CC3C=CC2C3)oc(-c2ccccc2)c1-c1ccccc1 (stereo not drawn)	91	.	.	.
O=C(Cn1ccc2ccccc2c1=O)N1CCN(Cc2ccc3c(c2)OCO3)CC1	.	.	.	.
CCN(CC)CCNC(=O)c1ccc(CS(=O)(=O)c2ccc(Br)cc2)o1	.	.	.	.
O=C(NC1CCCCC1)c1sc(=S)n2c1[nH]c(=O)c1ccccc12	.	.	.	62
COc1ccc(-c2coc3c(CN4CCCCC4)c(O)c(CN4CCCCC4)c(O)c3c2=O)cc1	.	.	36	.
COc1ccc(C2C(C(=O)c3ccco3)=C(O)C(=O)N2CCOCCO)cc1OC (stereo not drawn)	/	.	/	.
COc1ccc2nc(Nc3nc(C)c(C(C)=O)s3)sc2c1	.	59	.	.
CCn1ccnc1C(O)c1cccc(OC)c1OC (stereo not drawn)	.	.	.	.
COc1ccc(C2C(C(=O)c3ccco3)=C(O)C(=O)N2CCc2ccccc2)cc1OC (stereo not drawn)	/	.	/	80
Cc1cc(N2CCN(C)CC2)nc2ccc(NC(=O)c3ccc4c(c3)OCO4)cc12	.	.	57	.
COc1ccc(-c2cc(-c3ccc(F)cc3)nc(N3CCN(C)CC3)n2)cc1	.	.	48.0	.
CSc1nc(-c2ccccc2O)nc(-c2ccccc2O)n1	.	.	.	.
CC(=O)Nc1ccccc1Nc1cc(C#N)c(C#N)cc1[N+](=O)[O-]	/	.	/	.
CCOc1cc(NC(=O)c2ccccn2)c(OCC)cc1NC(=O)CC(C)C	.	.	.	.
COc1ccccc1-n1c(CNC(=O)c2ccco2)nnc1SCC(=O)Nc1cc(C)ccc1C	.	.	.	.
O=C(Nc1ccccc1)N(CCCN1CCOCC1)Cc1cc2cc3c(cc2[nH]c1=O)OCCO3	.	.	.	.
COc1cccc(C2C(C(=O)c3cc4cccc(OC)c4o3)=C(O)C(=O)N2c2cc(C)on2)c1OC (stereo not drawn)	/	.	/	.
SMILES	QS inhibitor	FPRL1 binder	LNCaP diff act	FPR binder
O=c1cc(N2CCN(c3ccc(F)cc3)CC2)[nH]c(=O)n1C1CCCCC1	.	.	34.0	.
O=C(CN1CCN(Cc2ccc3c(c2)OCO3)CC1)N1CCc2[nH]c3ccc(F)cc3c2C1	.	.	50	.
CCOc1ccccc1NC(=O)CSc1nccn1-c1ccccc1	.	36.6	.	44.1
FC(F)(F)C(F)(F)C(F)(F)c1nnc2ccc(N3CCOCC3)nn12	.	.	.	.
O=C(NCC1CCCO1)c1sc(=S)n2c1[nH]c(=O)c1ccc(C(=O)N3CCCCC3)cc12 (stereo not drawn)	.	.	.	.
CCCCCCNC(=O)Cc1c(O)c2ccccc2[nH]c1=O	.	.	.	.
COc1ccc(C2C(C(C)=O)=C(C)N=c3s/c(=C\c4ccc5c(c4)OCO5)c(=O)n32)c(OC)c1 (stereo not drawn)	.	.	.	.
COc1cccc(C2C(C(=O)c3cccs3)=C(O)C(=O)N2c2cc(C)on2)c1 (stereo not drawn)	/	.	/	.
O=C(C1=C(O)C(=O)N(CC2CCCO2)C1c1cccnc1)c1ccco1 (stereo not drawn)	/	.	/	39
CC(C)OC(=O)c1nnn(-c2nonc2N)c1CN1CCc2ccccc2C1	.	.	.	42.8
CCc1ccc2[nH]c(=O)c(CN(CCCN3CCOCC3)C(=O)Nc3cccc(Cl)c3)cc2c1	60.1	/	/	/
Fc1ccc(-c2nnc3ccc(N4CCc5ccccc5C4)nn23)cc1	69	.	.	.
CCOC(=O)Cn1nc(-c2ccc(Cl)cc2)cc1N	.	.	/	.

From PubChem BioAssay
